# HT1080 IDH1KD tx – qHTS for induction of synthetic lethality in tumor cells producing 2HG: qHTS for the HT-1080-IDH1KD cell line | HT-1080 IDH1 knockdown viability, ATP luminescence, 48 h | Potency, µM (titrated, usually from 46.1 µM), inactives show at the highest dose activity, negative = toxicity, hits mostly cytotoxic | hit rate 2% among 360,000;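 also: 0% = DMSO wells and -100% = cell-free medium wells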
#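 After a 2 h attachment period, IDH1KD HT-1080 cells took pin-transferred compound for 48 h at 37 °C; ATP-based luminescence after 10 min room-temperature reagent incubation reported viability.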
# TDP1 cell CPT – qHTS for Inhibitors of human tyrosyl-DNA phosphodiesterase 1 (TDP1): qHTS in cells in presence of CPT; chicken DT40 Tdp1-/-;hTDP1 cells + 20 nM CPT, ATP luminescence, 48 h; Potency, µM (titrated, usually from 46.2 µM), inactives show at the top dose activity change, negative = growth inhibition, usual class: inhibitors; hit rate 12% among 420,000; also: nearly all actives have a fitted effect of over 55% in size
#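 Chicken DT40 Tdp1-/- cells complemented with human TDP1, 400 cells/well, exposed to compounds plus 20 nM camptothecin for at least 48 h at 37 C; viability read as ATP content by CellTiter-Glo luminescence.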
# KB-V1 cytotox – qHTS assay for MDR1-selective chemotherapeutics: Primary screen using the drug-selected MDR subline cells KB-V1. KB-V1 MDR cells viability, CellTiter-Glo, 72 h. Potency, µM (series often up to 46.1 µM), most hits filed as cytotoxic. hit rate 3.4% among 400,000; also: nearly all actives have a fitted effect of over 60% in size
#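 Cytotoxicity via CellTiter-Glo luminescence after 72 h compound exposure at 37 degrees C. Cells: drug-selected KB-V1 line, DMEM phenol-red free plus 10% FBS. Compounds tested at multiple concentrations; normalized data fitted to concentration-effect curves.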
# HT1080-NT tox – qHTS for induction of synthetic lethality in tumor cells producing 2HG: qHTS for the HT-1080-NT fibrosarcoma cell line | HT-1080-NT fibrosarcoma viability, CellTiter-Glo ATP luminescence, 48 h | Potency, µM (doses to about 46.1 µM), for inactives: at the top dose activity, negative = less viability, hits mostly cytotoxic | hit rate 1.6% among 360,000 | AID 686970, 2013;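 also: NT is the 2HG producing partner of a matched IDH1 knockdown line; 0% = DMSO-treated cells and -100% = media-only wells without cells; nearly all actives have a fitted effect of over 55% in size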
#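 Toxicity toward the 2HG-producing NT line was scored as %Activity, normalised to DMSO and no-cell wells, from CellTiter-Glo luminescence after 48 hours' treatment.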
# KB-3-1 tox – qHTS assay for MDR1-selective chemotherapeutics: Primary screen using the parental adenocarcinoma cell KB-3-1; KB-3-1 viability, CellTiter-Glo ATP luminescence, 72 h; Potency, µM (top dose mostly 46.1 µM), actives largely listed as cytotoxic; hit rate 1.4% among 400,000; AID 1347075, 2019; also: nearly all actives have a fitted effect of over 60% in size
#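 Screening of KB-3-1 cells (DMEM, 10% FBS, phenol-red free) ran from lowest to highest compound concentration; after 72 h at 37 °C viability was read luminescently and curves fitted.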
# TDP1 cell noCPT – qHTS for Inhibitors of human tyrosyl-DNA phosphodiesterase 1 (TDP1): qHTS in cells in absence of CPT; hit rate 15% among 420,000; Potency, µM (highest dose often 46.2 µM), without a hit: at the highest dose activity change, negative = growth inhibition, most hits filed as inhibitors; AID 686978, 2013; DT40 Tdp1-/- hTDP1 cells, no CPT, ATP luminescence, 48 h; also: nearly all actives have a fitted effect of over 55% in size
#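 Luminescent ATP content (CellTiter-Glo) served as the growth readout. Knockout chicken DT40 cells expressing human TDP1 were exposed to compounds without camptothecin for a minimum 48 hr at 37 °C.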
# Numbers without * were called inactive; i = inactive; u = inconclusive; x = no result given. This is a sample that favours compounds with a hit; in the whole collection about 19% have one here. Calls follow the shape of the dose curve; as a rule, active = well fitted curve in the direction sought with a large enough effect; inconclusive = small, poorly fitted or top-dose-only effect, or another doubt; inactive = no such curve, though single readings can be large; an effect the other way counts as inactive or inconclusive. Unless noted, % is scaled to controls: 0 for no effect and ±100 for the full control effect; potency is read from the fitted curve at half-maximal effect.
SMILES,HT1080 IDH1KD tx,TDP1 cell CPT,KB-V1 cytotox,HT1080-NT tox,KB-3-1 tox,TDP1 cell noCPT
N#Cc1ccc[n+](CC(=O)c2ccc(NC(=O)c3ccccc3)cc2)c1,15%,10µM*,i,5%,i,-22%
Clc1cccc(Cl)c1CO/N=C/c1c(-c2ccccc2)nc2n1CCS2,-30%,18µM*,13µM*,u,u,21µM*
CCOC(=O)C1(Cc2cccc(F)c2)CCN(Cc2ccon2)CC1,10%,4%,i,0%,i,u
COc1cccc2c(C)cc(N3CCCCCC3)nc12,-6%,-15%,i,1%,i,u
CCOC(=O)c1c(NC(=O)c2cc(-c3ccc(Br)cc3)on2)sc(C)c1C,x,-4%,x,x,x,2%
N=c1oc2cc(O)ccc2cc1C(=O)Nc1ccc(F)cc1,-9%,u,i,-2%,u,u
CC(Nc1nc(-c2ccc(Cl)cc2)cs1)c1nc2cc(Cl)c(N3CCCCC3)cc2n1CCOCCO (stereo unspecified),u,16µM*,u,u,i,15µM*
C=CCOC(=O)/C(=C/c1cccc2ccccc12)NC(=O)c1ccccc1,-1%,29µM*,8.2µM*,6%,i,23µM*
CC(=O)N1c2ccc(S(=O)(=O)N3CCC(C(=O)N4CCN(c5cc(Cl)ccc5C)CC4)CC3)cc2CC1C (stereo unspecified),-7%,10µM*,i,-13%,i,9.2µM*
CCOC(=O)c1cnc2c(OC)cccc2c1Nc1cccc(O)c1,x,x,13µM*,x,u,x
CC1(C(=O)Nc2cnc3ccccc3c2)CCN1Cc1ccc(OC(F)(F)F)cc1 (stereo unspecified),u,u,i,u,i,u
COc1cccc(/C=C/C(=O)OCC(=O)N2c3ccccc3CC2C)c1OC (stereo unspecified),-7%,3%,i,4%,i,4%
C[N+]1(CC2COC3(CCCCC3)O2)CCCC1 (stereo unspecified),0%,-2%,i,3%,i,1%
COc1ccc(-c2nnc3c4ccccc4c(C)nn23)cc1S(=O)(=O)N1CCN(CCO)CC1,8.9µM*,u,u,u,u,u
COc1ccccc1-c1noc(CCC(=O)Nc2cccc(C(F)(F)F)c2)n1,-19%,u,21µM*,0%,u,u
CCCCOc1ccc(C2=NNC(=O)CC2)cc1,u,-24%,i,u,i,-4%
O=C(Nc1ccc(Nc2ccncc2)cc1)c1ccc([N+](=O)[O-])cc1,-2%,21µM*,i,u,i,15µM*
O=S(=O)(c1ccc(Cl)cc1)N1CCCC1c1nc(-c2cccc(Cl)c2)no1 (stereo unspecified),-2%,23µM*,i,1%,i,u
O=C(CSc1nc2ccccc2c(=O)n1C1CC1)NCc1ccccc1,5%,-25%,i,2%,i,u
Cc1cccc(Cn2c(SCc3ccc(C(=O)NC4CCCCC4)cc3)nc3ccncc32)c1,x,-9%,i,x,i,-19%
Cc1cccc(C)c1NC(=O)C1c2ccccc2OCC(=O)N1Cc1ccccc1 (stereo unspecified),u,-23%,i,2%,i,u

# Assay outcomes from PubChem.
